From PubChem
Hits are enriched below; roughly 3.5% of the tested compounds scored in any of these assays.
BJeLR lethal = kills HRASV12-expressing BJeLR cells. BJeLR (HRASV12) viability, CellTiter-Glo ATP luminescence, 48 h. inhibition, % (no concentration beside the values). AID 1554. actives 0.17% (n = 300,000); in the data active means inhibition above about 50%; inconclusive means no clear call, values can overlap the other calls
BoNT A protease = BoNT A light chain protease inhibition | multiplex microsphere protease substrate cleavage, flow cytometry | inhibition, % at 10 µM | actives 0.17% (n = 360,000); further: plate controls were buffer without enzyme for full effect and enzyme alone for no effect
Anthrax LF prot = anthrax lethal factor protease inhibition. P15917. multiplex microsphere protease cleavage assay, LF. inhibition, % at 10 µM. actives 0.12% (n = 360,000). AID 588501; further: plate controls were buffer without enzyme for full effect and enzyme alone for no effect
Bead autofluor = flagged as autofluorescent in microsphere protease counterscreen; compound autofluorescence counterscreen, microsphere flow cytometry; active compounds read high; fluorescence intensity (concentration not given with the values); actives 3.1% (n = 360,000); AID 624483; in the data active means fluorescence intensity above about 16000; inconclusive means no clear call, values can overlap the other calls
BoNT-F LC inh = inhibitors of Botulinum neurotoxin F light chain protease | Multiplex microsphere protease cleavage assay, flow cytometry | inhibition, % at 10 µM | actives 0.22% (n = 360,000) | AID 588497; in the data active means inhibition above about 35%, passing the limit was not always enough; inconclusive means no clear call, values can overlap the other calls; further: plate controls were buffer without enzyme for full effect and enzyme alone for no effect
* = called active by the depositor. Unless noted, no stated cut-off is given here; in the data, active means inhibition above about 30%; inconclusive means no clear call, values can overlap the other calls; inactive means below that.

CCCOc1ccc(/C=N/NC(=O)CSc2ccccn2)cc1OC was read as BJeLR lethal -1.
`COc1cc(NC(=O)C2CC(c3cccc(OC)c3OC)=NO2)cc(OC)c1OC` (stereo not drawn) gave BJeLR lethal -1, BoNT A protease 3, Anthrax LF prot -2, Bead autofluor 22158* and BoNT-F LC inh 2.
For COCCNS(=O)(=O)c1ccc2c(c1)C(=O)c1cc(S(=O)(=O)NCCOC)ccc1-2 the results were BJeLR lethal -2, BoNT A protease 1, Anthrax LF prot -3, Bead autofluor 16158* and BoNT-F LC inh 1.
`CCOc1ccc(S(=O)(=O)n2cc(-c3ccccc3)c(N)n2)cc1` gave BJeLR lethal -16, BoNT A protease -2, Anthrax LF prot -3, Bead autofluor 23986* and BoNT-F LC inh -4.
For COc1ccc(/C=C2\CCOC2=O)cc1 the results were BJeLR lethal 1, BoNT A protease 1, Anthrax LF prot 0, Bead autofluor 3047 and BoNT-F LC inh 5.
Screening CCCn1nnnc1NC(=O)CSc1ccc(Cl)cc1 returned BJeLR lethal -7, BoNT A protease -1, Anthrax LF prot -1, Bead autofluor 9078 and BoNT-F LC inh -6.
For CCN(CC)S(=O)(=O)c1ccc2c(c1)c(=O)c(C(=O)NCCOC)cn2C the results were BJeLR lethal 8, BoNT A protease -1, Anthrax LF prot -12, Bead autofluor 9362 and BoNT-F LC inh -3.
`CCNC(=O)C1(C)CCN(C(=O)c2ccc3c(c2)OCO3)C1` (stereo not drawn) gave BoNT A protease 0, Anthrax LF prot -2, Bead autofluor 3585 and BoNT-F LC inh -1.
CCOC(=O)c1ccccc1NC(=O)CN1C(=O)NC(C)(CCc2ccccc2)C1=O (stereo not drawn) was read as BJeLR lethal 10, BoNT A protease 4, Anthrax LF prot -4, Bead autofluor 5752 and BoNT-F LC inh 7.
CN(C)N=Nc1ccc(S(=O)(=O)N2CCSC2C(=O)O)cc1 (stereo not drawn) was read as BJeLR lethal 0, BoNT A protease inconclusive, Anthrax LF prot -3, Bead autofluor 25952* and BoNT-F LC inh -10.
`CCOc1ccc(-c2cc(C(=O)Nc3cc(OC)c(OC)c(OC)c3)[nH]n2)c(C)c1` gave BoNT A protease -1, Anthrax LF prot -3, Bead autofluor 2890 and BoNT-F LC inh 7.
COc1ccc(CCNC(=O)C(=O)NCC2OCCN2C(=O)c2ccc(Cl)cc2)cc1OC (stereo not drawn) was read as BJeLR lethal 1, BoNT A protease -1, Anthrax LF prot -5, Bead autofluor 6407 and BoNT-F LC inh 0.
For O=C(CN1C(=O)C2(OCCCO2)c2ccccc21)NCc1ccccc1 the results were BJeLR lethal -1, BoNT A protease -3, Anthrax LF prot -4, Bead autofluor 17108* and BoNT-F LC inh -4.
Cc1ccc(CCN2CC(C(=O)N3CCN(c4ccc(F)cc4)CC3)CC2=O)cc1 (stereo not drawn) was read as BJeLR lethal -9, BoNT A protease 0, Anthrax LF prot 0, Bead autofluor 20552* and BoNT-F LC inh 1.
O=C(CCN1C(=O)/C(=C/c2cccc(Br)c2)SC1=S)NNC(=O)c1cccnc1 was read as BJeLR lethal -18, BoNT A protease -1, Anthrax LF prot -3, Bead autofluor 16764* and BoNT-F LC inh -4.
CN(C(=O)COc1ncnc2sccc12)C1CCCCC1 was read as BoNT A protease 1, Anthrax LF prot -2, Bead autofluor 3572 and BoNT-F LC inh 6.
For CNC(=O)C1CC(=O)N(c2ccc(OCC(=O)Nc3ccccc3)cc2)C1 (stereo not drawn) the results were BoNT A protease -1, Anthrax LF prot -8, Bead autofluor 3727 and BoNT-F LC inh -3.
Nc1[nH]c(=O)[nH]c(=O)c1N=Nc1ccc(C(=O)O)cc1 was read as BJeLR lethal 3, BoNT A protease 0, Anthrax LF prot 7, Bead autofluor 3615 and BoNT-F LC inh -16.
O=S1(=O)CC(N2CC=CC2)CN1Cc1ccc(F)cc1 (stereo not drawn) was read as BoNT A protease 0, Anthrax LF prot -8, Bead autofluor 4244 and BoNT-F LC inh -13.
`Cc1ccc(-c2nnc3ccc(SCC(=O)Nc4cc(C)on4)nn23)cc1` gave BJeLR lethal 1, BoNT A protease 1, Anthrax LF prot -4, Bead autofluor 20468* and BoNT-F LC inh 0.
CCCCNc1cc(C)oc(=O)c1C(C)=O was read as BJeLR lethal -3, BoNT A protease 6, Anthrax LF prot -2, Bead autofluor 21662* and BoNT-F LC inh 6.
COCCNc1nc(NCc2ccc(NC(C)=O)cc2)c2sc(-c3ccccc3)cc2n1 was read as BoNT A protease 1, Anthrax LF prot 1, Bead autofluor 3571 and BoNT-F LC inh -4.
N#C/C(=C\c1ccco1)Sc1nc2ccccc2s1 was read as BJeLR lethal 3, BoNT A protease 0, Anthrax LF prot -2, Bead autofluor 23761* and BoNT-F LC inh -1.
Screening COc1cc(S(=O)(=O)N2CCOCC2)ccc1NC(=O)COC(=O)CC12CC3CC(CC(C3)C1)C2 returned BJeLR lethal -4, BoNT A protease -2, Anthrax LF prot -3, Bead autofluor 24036* and BoNT-F LC inh -6.
For COC(=O)CC1=C(C(=O)OC)C2(C(=O)Nc3c(C)cccc32)C(C#N)=C(N)O1 (stereo not drawn) the results were BJeLR lethal -2, BoNT A protease inconclusive, Anthrax LF prot -16, Bead autofluor 20727* and BoNT-F LC inh 2.
O=C1N(c2ccc(Cl)c(Cl)c2)CN(Cc2ccccc2)CN1n1cnnc1 was read as BJeLR lethal 5, BoNT A protease -3, Anthrax LF prot 2, Bead autofluor 17448* and BoNT-F LC inh -8.
For COc1ccccc1NS(=O)(=O)c1cccc(NS(=O)(=O)c2cc(C(=O)O)ccc2Cl)c1 the results were BoNT A protease 1, Anthrax LF prot 0, Bead autofluor 3854 and BoNT-F LC inh -6.
For N#Cc1cccc(NC(=O)c2cc(C3CCCCN3S(=O)(=O)c3ccccc3)on2)c1 (stereo not drawn) the results were BoNT A protease -1, Anthrax LF prot -5, Bead autofluor 3166 and BoNT-F LC inh -8.
For CNC(=S)N1C2CCCC1CC(NC(=O)c1ccc(F)cc1)C2 (stereo not drawn) the results were BJeLR lethal -1, BoNT A protease -1, Anthrax LF prot 2, Bead autofluor 4186 and BoNT-F LC inh inconclusive.
Screening CC1CCCN(CC(O)CN)C1 (stereo not drawn) returned BJeLR lethal 1, BoNT A protease -14, Anthrax LF prot -18, Bead autofluor 17684* and BoNT-F LC inh -41.
For FC(F)Oc1ccccc1NC(=S)NCc1ccco1 the results were BJeLR lethal -7, BoNT A protease 0, Anthrax LF prot -1, Bead autofluor 23284* and BoNT-F LC inh -3.
